Consider twelve compounds from PubChem BioAssay (EPA / NIEHS).

Results filed as inconclusive are left out. Calls of active or inactive are those of the source. Rule for the calls: active = hit-call score of the fitted dose curve at least 0.9, where 1 is the maximum; inconclusive = response in the unintended direction; inactive = score below 0.9.

Chain of Retinoic acid receptor RXR-alpha (Homo sapiens) (P19793 whole entry, looked up, the tested form may be a part): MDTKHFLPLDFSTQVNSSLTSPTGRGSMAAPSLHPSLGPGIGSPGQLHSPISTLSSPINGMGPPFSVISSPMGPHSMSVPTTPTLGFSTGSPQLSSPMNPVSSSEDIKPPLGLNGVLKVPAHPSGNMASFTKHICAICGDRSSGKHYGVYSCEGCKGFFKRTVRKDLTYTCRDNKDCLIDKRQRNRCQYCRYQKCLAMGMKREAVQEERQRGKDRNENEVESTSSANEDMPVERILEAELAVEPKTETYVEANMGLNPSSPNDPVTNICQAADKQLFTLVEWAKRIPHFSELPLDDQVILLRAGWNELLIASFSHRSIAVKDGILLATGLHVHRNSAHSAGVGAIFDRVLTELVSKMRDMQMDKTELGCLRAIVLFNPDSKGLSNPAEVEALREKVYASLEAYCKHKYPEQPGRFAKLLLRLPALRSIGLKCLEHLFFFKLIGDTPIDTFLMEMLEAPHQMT

This experiment addresses Retinoic acid receptor RXR-alpha (Homo sapiens) (UniProt P19793). In words: OT_NURR1_NURR1RXRa_0480: Odyssey Thera (OT) 8-hour HEK293T Protein Complementation Assay for Nurr1/retinoid X receptor (RXR) (AID 2283385). In outline: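 HEK293T cells expressing Nurr1 and RXRα fused to reporter fragments were dosed with compound for 8 hours. Complex formation was read as fluorescence intensity and analysed as gain of signal against DMSO as baseline.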
On to `O=C(O)c1ccccc1C(=O)OCc1ccccc1`, for which the compound was classed as inactive.

With `CCCC(=O)OCCC(C)C`, the result was inactive.

`CC(O)CC(C)(C)O` (configuration not stated): the result was inactive.

For the compound `CCN(Cc1cccnc1)C(=O)c1cccc(Cl)c1[C@]1(C)C(=O)N(Cc2ccc(OC)cc2OC)c2ccc(Cl)cc21`, the result was inactive.

Take `CCCCOC(=O)CC(CC(=O)OCCCC)(OC(C)=O)C(=O)OCCCC`: the result was inactive.

For `Cc1ccc(C(C)C)cc1`, the compound was called inactive.

Regarding `CCN(Cc1cccc(S(=O)(=O)O)c1)c1ccc(C(=C2C=CC(=[N+](CC)Cc3cccc(S(=O)(=O)O)c3)C=C2)c2ccccc2S(=O)(=O)[O-])cc1`, the call was inactive.

As for `Cc1occc1C(=O)Nc1ccc(C(=O)N2CCC(F)(F)/C(=C\C(=O)N3CCC(N4CCCCC4)CC3)c3ccccc32)cc1`, the AC50 (commonly the midpoint of the concentration-response curve, whichever way the signal moves) was 28.6 µM (active).

In the case of `Cc1cn([C@H]2C[C@H](N=[N+]=[N-])[C@@H](CO)O2)c(=O)[nH]c1=O`, the outcome was inactive.

In the case of `CC(C)(C)c1cc(/C=C2\SC(N)=NC2=O)cc(C(C)(C)C)c1O`, the result was inactive.

As to `CC/C(=C(/CC)c1ccc(O)cc1)c1ccc(O)cc1`, the compound was classed as inactive.

For the compound `COCC(C)OCC(C)OCC(C)O` (configuration not stated), the outcome was inactive.
